Drawing on PubChem BioAssay (EPA / NIEHS), this text covers outcome and AC50 for six compounds.

SMILES strings stand for the structures. Results filed as inconclusive are left out. The source made the active and inactive calls. Rule for the calls, unless noted: active = hit-call score of the fitted dose curve at least 0.9, where 1 is the maximum; inconclusive = response in the unintended direction; inactive = score below 0.9.

Assay [1] is described as follows: ATG_TAL_CIS: Attagene CIS-FACTORIAL HepG2 Assay for human TAL Basal Promoter (AID 2282966; active = hit-call score of the fitted dose curve at least 0.9, where 1 is the maximum; inactive = score below 0.9;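 note: background control endpoint measuring basal TAL promoter reporter mRNA not a specific factor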). The following applies: HepG2 Attagene cis-factorial TAL promoter reporter; actives raise or lower the signal. In a few lines:
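Transiently transfected HepG2 (cis-regulated reporter units), 24 h treatment, mRNA read by fluorescent CE after RT-PCR; bidirectional fit, DMSO baseline.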

Assay [2] can be described thus: ATG_VDRE_CIS: Attagene CIS-FACTORIAL HepG2 Assay for human Vitamin D Receptor Element (VDRE) (AID 2282968; active = hit-call score of the fitted dose curve at least 0.9, where 1 is the maximum; inactive = score below 0.9). To be noted: HepG2 VDRE cis-reporter transcription, actives raise or lower the signal. A digest of the protocol:
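Compounds were applied for 24 h to HepG2 cells transfected with promoter-regulated reporter units. Total RNA was reverse-transcribed, and reporter amplicons were fluorescently labelled and sized by capillary electrophoresis.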

Assay [3] addresses Nuclear receptor subfamily 1 group I member 3 (Homo sapiens) (UniProt Q14994). The assay is described as follows: ATG_CAR_TRANS: Attagene TRANS-FACTORIAL HepG2 Assay for human Constitutive Androstane Receptor (CAR) (AID 2282969).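 Note: activators raise reporter mRNA above DMSO so AC50 marks induction.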 To be noted: HepG2 Attagene TRANS-FACTORIAL CAR reporter. In a few lines:
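Transiently transfected HepG2, multiplex TRANS reporters (CAR-Gal4 chimera driving GAL4-UAS reporter). 24 h dosing. Readout: reporter transcript by RT-PCR + capillary electrophoresis, fluorescence intensity; positive direction vs DMSO.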

In assay [4] the target is X-box-binding protein 1 (Homo sapiens) (UniProt P17861). The assay is described as follows: ATG_Xbp1_CIS: Attagene CIS-FACTORIAL HepG2 Assay for human X-box Binding Protein 1 (XBP1) (AID 2282972; active = hit-call score of the fitted dose curve at least 0.9, where 1 is the maximum; inactive = score below 0.9). The following applies: HepG2 XBP1 cis-element reporter, Attagene multiplex; actives raise or lower the signal. A digest of the protocol: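 Human hepatoma HepG2, cis-element reporter system, 24 h treatment; mRNA quantified by RT-PCR/CE fluorescence; fit relative to DMSO.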
X-box-binding protein 1 (Homo sapiens), sequence (P17861 whole entry, looked up): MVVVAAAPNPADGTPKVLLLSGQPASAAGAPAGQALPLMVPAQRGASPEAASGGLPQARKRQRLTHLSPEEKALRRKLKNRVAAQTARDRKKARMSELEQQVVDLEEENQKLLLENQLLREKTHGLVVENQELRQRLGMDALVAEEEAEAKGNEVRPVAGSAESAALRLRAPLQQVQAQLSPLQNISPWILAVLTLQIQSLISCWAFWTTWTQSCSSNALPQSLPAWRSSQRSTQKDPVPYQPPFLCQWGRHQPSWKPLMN

Assay [5] can be described thus: ATG_GAL4_TRANS: Attagene TRANS-FACTORIAL HepG2 Assay for GAL4 (Internal Marker) (AID 2282976). To be noted: HepG2 Attagene TRANS GAL4 internal marker reporter. In a few lines: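 HepG2 cells transiently transfected with multiplexed GAL4-UAS reporter constructs were dosed for 24 h. Reporter mRNA was measured by RT-PCR, 6-FAM primer extension, HpaI digestion and capillary electrophoresis, and gain of signal was fitted relative to DMSO.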

In assay [6] the target is Glucocorticoid receptor (Homo sapiens) (UniProt P04150). The assay is described as follows: ATG_GR_TRANS: Attagene TRANS-FACTORIAL HepG2 Assay for human Glucocorticoid Receptor (GR) (AID 2282978).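 Note: activators score as hits since higher reporter transcript over DMSO is fitted.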 To be noted: HepG2 Attagene TRANS GR reporter, mRNA transcription. In a few lines:
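Transiently transfected HepG2 cells express chimeric NR-GAL4 proteins acting on GAL4-UAS reporter units. Compounds are applied for 24 h. mRNA induction over DMSO is measured by capillary electrophoresis.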

Assay [7] addresses Bile acid receptor (Homo sapiens) (UniProt Q96RI1). The assay is described as follows: ATG_FXR_TRANS: Attagene TRANS-FACTORIAL HepG2 Assay for Farnesoid X Receptor (FXR) (AID 2282979).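 Note: hits raise reporter mRNA above DMSO so AC50 marks FXR activation.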 To be noted: HepG2 Attagene TRANS FXR-GAL4 reporter transcription. In a few lines:
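HepG2 cells transiently transfected with reporter constructs in which a chimeric FXR-GAL4 protein drives a GAL4-UAS reporter; 24 h compound exposure. Reporter mRNA measured by RT-PCR, FAM labelling, HpaI digestion and capillary electrophoresis; gain-of-signal versus DMSO.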

Assay [8] addresses Oxysterols receptor LXR-alpha (Homo sapiens) (UniProt Q13133). The assay is described as follows: ATG_LXRa_TRANS: Attagene TRANS-FACTORIAL HepG2 Assay for human Liver X Receptor alpha (LXRa) (AID 2282980). The following applies: HepG2 Attagene TRANS reporter, LXRa transactivation. A digest of the protocol:
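HepG2 cells were transiently transfected with multiplexed reporter units driven by chimeric LXRa–GAL4 fusion proteins, then dosed for 24 h. Reporter mRNA was quantified by RT-PCR, fluorescent labelling and capillary electrophoresis; gain of signal fitted against DMSO baseline.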

The nature of assay [9]: ATG_M_06_TRANS: Attagene TRANS-FACTORIAL HepG2 Assay for M06 Transcription Factor (Internal Marker) (AID 2282983). The following applies: HepG2 Attagene TRANS M06 internal marker reporter. In a few lines:
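In this multiplexed HepG2 system, compounds are incubated 24 h with cells carrying GAL4-UAS reporter units. Reporter RNA is amplified and resolved by capillary electrophoresis, and induction is scored against DMSO.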

Assay [10] is described as follows: ATG_M_32_TRANS: Attagene TRANS-FACTORIAL HepG2 Assay for M32 Transcription Factor (Internal Marker) (AID 2282984).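 Note: transcript level of a background control reporter unit measured by RT-PCR and capillary electrophoresis.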 The following applies: HepG2 Attagene TRANS M32 internal marker reporter. A digest of the protocol:
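Internal-marker readout from a multiplexed transcription reporter panel. HepG2 cells were transfected with GAL4-UAS reporter units, treated 24 hours, and reporter transcript levels determined by fluorescence after RT-PCR and capillary separation.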

For assay [11], the target named is Nuclear receptor subfamily 4 group A member 2 (Homo sapiens) (UniProt P43354). The assay is described as follows: ATG_NURR1_TRANS: Attagene TRANS-FACTORIAL HepG2 Assay for human Nuclear Receptor Related Protein 1 (NURR1) (AID 2282985). The following applies: HepG2 Attagene TRANS reporter, mRNA readout. In a few lines: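 Endpoint: reporter mRNA increase relative to DMSO. HepG2 cells transfected with reporter units, treated 24 h; RNA processed by RT-PCR, labelling, HpaI digestion and capillary electrophoresis.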
Nuclear receptor subfamily 4 group A member 2 (Homo sapiens), sequence (P43354 whole entry, looked up): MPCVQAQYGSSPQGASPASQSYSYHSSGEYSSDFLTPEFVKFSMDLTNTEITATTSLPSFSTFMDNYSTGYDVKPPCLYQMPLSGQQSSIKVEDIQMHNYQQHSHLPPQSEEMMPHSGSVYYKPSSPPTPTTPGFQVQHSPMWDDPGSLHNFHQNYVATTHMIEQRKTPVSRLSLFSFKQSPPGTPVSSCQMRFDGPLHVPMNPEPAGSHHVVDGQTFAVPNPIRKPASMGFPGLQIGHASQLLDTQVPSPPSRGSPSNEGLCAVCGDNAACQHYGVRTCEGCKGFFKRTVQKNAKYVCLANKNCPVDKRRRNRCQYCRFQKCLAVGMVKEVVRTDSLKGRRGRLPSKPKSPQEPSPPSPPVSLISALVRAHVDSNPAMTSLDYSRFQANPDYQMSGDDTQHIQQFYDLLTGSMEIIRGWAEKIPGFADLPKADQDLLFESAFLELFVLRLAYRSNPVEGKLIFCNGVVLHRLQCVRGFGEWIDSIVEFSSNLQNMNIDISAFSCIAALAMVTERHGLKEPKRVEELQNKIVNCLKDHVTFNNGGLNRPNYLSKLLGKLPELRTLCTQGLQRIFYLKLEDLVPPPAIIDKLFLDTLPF

The target of assay [12] is Transcriptional activator Myb (Homo sapiens) (UniProt P10242). The assay is described as follows: ATG_Myb_CIS: Attagene CIS-FACTORIAL HepG2 Assay for human Myeloblastosis (Myb) Proto-Oncogene Transcription Factor (AID 2282986; active = hit-call score of the fitted dose curve at least 0.9, where 1 is the maximum; inactive = score below 0.9). The following applies: HepG2 Attagene CIS-FACTORIAL Myb reporter transcription; actives raise or lower the signal. A digest of the protocol:
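Using HepG2 liver cells bearing transiently transfected cis-promoter reporter constructs, the assay measures induction or loss of reporter mRNA after 24 hours of dosing. Detection used fluorescently labeled RT-PCR products separated by capillary electrophoresis.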

Assay [13] concerns the target Nuclear respiratory factor 1 (Homo sapiens) (UniProt Q16656). The assay is described as follows: ATG_NRF1_CIS: Attagene CIS-FACTORIAL HepG2 Assay for human Nuclear Respiratory Factor 1 (NRF1) Orphan Gene (AID 2282987; active = hit-call score of the fitted dose curve at least 0.9, where 1 is the maximum; inactive = score below 0.9). The following applies: HepG2 NRF1 cis-element reporter, Attagene multiplex; actives raise or lower the signal. A digest of the protocol:
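Reporter mRNA induction or loss in HepG2 cells after 24 h dosing; cis-regulated reporter constructs report endogenous transcription-factor activity. Quantified by RT-PCR/capillary electrophoresis fluorescence, DMSO-referenced.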

For assay [14], the target named is Estrogen receptor (Homo sapiens) (UniProt P03372). The assay is described as follows: ATG_ERa_TRANS: Attagene TRANS-FACTORIAL HepG2 Assay for human Estrogen Receptor alpha (ERa) (AID 2282970). To be noted: HepG2 Attagene TRANS ERa GAL4 reporter, mRNA. A digest of the protocol: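 One of 30 multiplexed endpoints from a HepG2 TRANS system, this one reports ERa-Gal4-driven reporter mRNA. Transcripts were quantified 24 hours post-dosing by fluorescent RT-PCR and capillary electrophoresis, with activity scored as induction over DMSO.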
Estrogen receptor (Homo sapiens), sequence (P03372 whole entry, looked up, the tested form may be a part): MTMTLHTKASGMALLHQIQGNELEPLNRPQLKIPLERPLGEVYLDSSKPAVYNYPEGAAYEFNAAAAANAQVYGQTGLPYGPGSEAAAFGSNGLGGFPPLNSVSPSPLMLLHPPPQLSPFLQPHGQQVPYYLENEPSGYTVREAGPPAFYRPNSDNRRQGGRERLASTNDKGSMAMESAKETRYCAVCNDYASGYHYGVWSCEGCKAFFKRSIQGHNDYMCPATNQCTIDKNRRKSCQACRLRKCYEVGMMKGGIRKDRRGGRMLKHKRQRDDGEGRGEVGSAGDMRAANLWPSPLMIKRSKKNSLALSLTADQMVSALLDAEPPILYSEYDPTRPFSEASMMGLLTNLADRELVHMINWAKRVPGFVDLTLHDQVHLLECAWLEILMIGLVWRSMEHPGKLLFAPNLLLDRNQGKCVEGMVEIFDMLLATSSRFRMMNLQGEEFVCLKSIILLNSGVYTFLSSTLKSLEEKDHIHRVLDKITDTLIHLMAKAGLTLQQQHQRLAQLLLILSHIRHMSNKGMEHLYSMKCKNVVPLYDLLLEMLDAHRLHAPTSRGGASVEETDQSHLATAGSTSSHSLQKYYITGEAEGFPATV

The nature of assay [15]: ATG_M_19_TRANS: Attagene TRANS-FACTORIAL HepG2 Assay for M19 Transcription Factor (Internal Marker) (AID 2282974). To be noted: HepG2 Attagene TRANS-FACTORIAL M19 internal marker reporter. A digest of the protocol: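 Multiplexed TRANS format: HepG2 liver cells bearing transient GAL4-UAS reporter units, chemical treatment 24 h, reporter transcripts quantified by RT-PCR plus capillary electrophoresis. DMSO defines baseline.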

Assay [16] has as its target Hepatocyte nuclear factor 4-alpha (Homo sapiens) (UniProt P41235). The assay is described as follows: ATG_HNF4a_TRANS: Attagene TRANS-FACTORIAL HepG2 Assay for human Hepatocyte Nuclear Factor 4 alpha (HNF4a) (AID 2282982). The following applies: HepG2 HNF4a transactivation reporter, mRNA readout. A digest of the protocol: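 Endpoint reflects transcriptional activation of a GAL4-UAS reporter by an HNF4a-GAL4 chimera in transfected HepG2 cells, 24 h post-dosing. Fluorescence from RT-PCR products separated by capillary electrophoresis; DMSO baseline.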

For assay [17], the target named is Steroid hormone receptor ERR1 (Homo sapiens) (UniProt P11474). The assay is described as follows: ATG_ERRa_TRANS: Attagene TRANS-FACTORIAL HepG2 Assay for human Estrogen-Related Receptor alpha (ERRa) (AID 2282971). The following applies: HepG2 Attagene TRANS reporter, ERRa transactivation. In a few lines:
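HepG2 cells transiently transfected with multiplexed GAL4-UAS reporter units reading chimeric ERRa-Gal4 activity; 24 h compound exposure. Reporter mRNA measured by RT-PCR, 6-FAM labelling, HpaI digest and capillary electrophoresis; gain of signal fitted versus DMSO baseline.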

For assay [18], the target named is Oxysterols receptor LXR-beta (Homo sapiens) (UniProt P55055). The assay is described as follows: ATG_LXRb_TRANS: Attagene TRANS-FACTORIAL HepG2 Assay for human Liver X Receptor beta (LXRb) (AID 2282981). To be noted: HepG2 Attagene TRANS GAL4-LXRb reporter, mRNA. A digest of the protocol: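 Multiplexed reporter assay, HepG2, 24 h dosing. Fluorescence of labelled RT-PCR products after capillary electrophoresis gives transcript level; positive fitting direction relative to DMSO.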
Oxysterols receptor LXR-beta (Homo sapiens), sequence (P55055 whole entry, looked up, the tested form may be a part): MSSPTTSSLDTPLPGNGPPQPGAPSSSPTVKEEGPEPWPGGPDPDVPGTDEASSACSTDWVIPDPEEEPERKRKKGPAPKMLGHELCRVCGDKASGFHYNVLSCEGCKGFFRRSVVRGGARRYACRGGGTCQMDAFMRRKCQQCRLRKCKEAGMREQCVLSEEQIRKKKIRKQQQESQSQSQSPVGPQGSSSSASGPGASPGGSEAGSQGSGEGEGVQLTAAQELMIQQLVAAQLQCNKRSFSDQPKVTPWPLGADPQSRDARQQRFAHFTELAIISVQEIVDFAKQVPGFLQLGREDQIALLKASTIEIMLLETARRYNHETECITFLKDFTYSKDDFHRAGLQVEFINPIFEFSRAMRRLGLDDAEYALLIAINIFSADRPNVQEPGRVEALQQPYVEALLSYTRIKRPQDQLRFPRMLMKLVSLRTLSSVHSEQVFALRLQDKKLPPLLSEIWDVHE

What is called AC50 is the midpoint of the concentration-response curve, whichever way the signal moves.

Oxysterols receptor LXR-alpha (Homo sapiens), sequence (Q13133 whole entry, looked up, the tested form may be a part): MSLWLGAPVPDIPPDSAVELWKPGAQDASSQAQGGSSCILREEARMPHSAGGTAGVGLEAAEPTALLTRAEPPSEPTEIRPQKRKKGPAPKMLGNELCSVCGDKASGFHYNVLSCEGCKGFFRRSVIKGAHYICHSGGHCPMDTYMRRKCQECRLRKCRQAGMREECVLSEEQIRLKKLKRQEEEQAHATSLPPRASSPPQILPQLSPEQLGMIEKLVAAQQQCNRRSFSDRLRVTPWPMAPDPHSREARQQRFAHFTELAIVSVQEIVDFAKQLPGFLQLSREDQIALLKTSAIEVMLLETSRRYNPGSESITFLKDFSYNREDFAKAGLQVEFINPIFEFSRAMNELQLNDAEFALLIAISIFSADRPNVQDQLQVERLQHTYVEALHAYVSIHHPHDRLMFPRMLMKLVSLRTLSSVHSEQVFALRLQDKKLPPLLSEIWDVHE
Nuclear respiratory factor 1 (Homo sapiens), sequence (Q16656 whole entry, looked up): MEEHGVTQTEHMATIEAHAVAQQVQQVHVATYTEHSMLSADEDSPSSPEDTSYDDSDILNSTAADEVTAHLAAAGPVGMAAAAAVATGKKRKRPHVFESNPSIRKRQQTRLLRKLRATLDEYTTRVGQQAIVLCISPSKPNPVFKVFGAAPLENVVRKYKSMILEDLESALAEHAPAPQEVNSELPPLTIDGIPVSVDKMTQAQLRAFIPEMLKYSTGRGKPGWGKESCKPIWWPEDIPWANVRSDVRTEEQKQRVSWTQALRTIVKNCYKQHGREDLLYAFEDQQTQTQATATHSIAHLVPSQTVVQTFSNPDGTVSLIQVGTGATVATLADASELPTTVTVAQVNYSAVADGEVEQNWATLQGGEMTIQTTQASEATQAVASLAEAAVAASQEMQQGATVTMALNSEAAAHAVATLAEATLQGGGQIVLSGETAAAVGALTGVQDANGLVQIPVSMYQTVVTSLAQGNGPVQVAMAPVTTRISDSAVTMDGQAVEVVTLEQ
Transcriptional activator Myb (Homo sapiens), sequence (P10242 whole entry, looked up): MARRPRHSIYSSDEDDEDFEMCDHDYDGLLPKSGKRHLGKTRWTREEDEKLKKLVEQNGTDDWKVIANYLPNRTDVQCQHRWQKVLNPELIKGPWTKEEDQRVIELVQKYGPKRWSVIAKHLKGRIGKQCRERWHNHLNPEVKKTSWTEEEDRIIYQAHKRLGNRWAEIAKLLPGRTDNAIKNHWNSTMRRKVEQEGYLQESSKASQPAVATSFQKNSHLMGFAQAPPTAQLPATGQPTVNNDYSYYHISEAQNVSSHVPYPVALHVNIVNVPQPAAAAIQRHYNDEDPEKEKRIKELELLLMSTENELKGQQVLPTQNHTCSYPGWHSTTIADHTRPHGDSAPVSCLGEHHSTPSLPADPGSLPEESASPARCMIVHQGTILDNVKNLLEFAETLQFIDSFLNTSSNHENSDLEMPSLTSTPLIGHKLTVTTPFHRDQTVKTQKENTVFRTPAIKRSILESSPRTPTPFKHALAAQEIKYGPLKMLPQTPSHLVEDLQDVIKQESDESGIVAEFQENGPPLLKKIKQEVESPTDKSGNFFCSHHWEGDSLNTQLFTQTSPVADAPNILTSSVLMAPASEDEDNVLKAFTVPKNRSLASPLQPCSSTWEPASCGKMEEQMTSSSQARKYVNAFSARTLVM
Bile acid receptor (Homo sapiens), sequence (Q96RI1 whole entry, looked up, the tested form may be a part): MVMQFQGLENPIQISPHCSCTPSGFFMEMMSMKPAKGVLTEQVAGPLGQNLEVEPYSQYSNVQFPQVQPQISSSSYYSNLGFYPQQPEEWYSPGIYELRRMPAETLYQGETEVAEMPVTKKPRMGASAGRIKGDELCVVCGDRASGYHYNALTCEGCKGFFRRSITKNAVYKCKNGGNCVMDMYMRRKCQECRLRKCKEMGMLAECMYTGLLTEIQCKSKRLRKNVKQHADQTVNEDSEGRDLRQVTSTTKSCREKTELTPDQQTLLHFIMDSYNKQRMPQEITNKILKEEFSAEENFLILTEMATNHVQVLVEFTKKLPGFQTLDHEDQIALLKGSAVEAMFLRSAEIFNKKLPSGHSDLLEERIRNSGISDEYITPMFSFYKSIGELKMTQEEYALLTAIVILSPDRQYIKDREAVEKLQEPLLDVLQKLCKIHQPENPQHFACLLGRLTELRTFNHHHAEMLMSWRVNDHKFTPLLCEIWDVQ
Glucocorticoid receptor (Homo sapiens), sequence (P04150 whole entry, looked up, the tested form may be a part): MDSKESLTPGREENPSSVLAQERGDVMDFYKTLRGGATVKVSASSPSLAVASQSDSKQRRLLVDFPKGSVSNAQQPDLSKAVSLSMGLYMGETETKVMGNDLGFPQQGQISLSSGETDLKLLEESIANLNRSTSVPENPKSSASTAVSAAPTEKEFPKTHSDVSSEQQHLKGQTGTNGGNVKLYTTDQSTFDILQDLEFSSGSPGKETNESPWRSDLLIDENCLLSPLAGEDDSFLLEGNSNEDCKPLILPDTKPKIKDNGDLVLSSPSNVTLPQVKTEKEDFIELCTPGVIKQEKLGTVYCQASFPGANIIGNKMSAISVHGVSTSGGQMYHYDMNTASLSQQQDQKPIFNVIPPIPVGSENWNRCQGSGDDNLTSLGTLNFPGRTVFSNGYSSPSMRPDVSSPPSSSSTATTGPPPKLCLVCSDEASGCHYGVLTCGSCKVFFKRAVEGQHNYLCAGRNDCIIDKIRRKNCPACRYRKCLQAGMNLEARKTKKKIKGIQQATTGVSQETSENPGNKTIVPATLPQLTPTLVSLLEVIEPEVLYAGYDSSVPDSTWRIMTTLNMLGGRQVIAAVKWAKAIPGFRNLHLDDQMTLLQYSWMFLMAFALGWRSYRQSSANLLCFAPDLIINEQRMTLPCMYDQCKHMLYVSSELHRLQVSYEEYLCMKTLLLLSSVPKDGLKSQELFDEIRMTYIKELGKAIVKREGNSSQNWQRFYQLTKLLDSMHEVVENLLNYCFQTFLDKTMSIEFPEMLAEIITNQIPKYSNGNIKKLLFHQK

For the compound `CC(=O)OCc1ccc2c(c1)OCO2`, the result in assay [1], in [2], in assay [3], in assay [4], in assay [5] and in [6] was inactive. Also, the outcome in [7], in assay [8], in assay [9], in assay [10], in assay [11] and in assay [12] was inactive. Besides, the result in assay [13] was inactive.

Consider `Clc1nc(C(Cl)(Cl)Cl)c(Cl)c(Cl)c1Cl`, for which the concentration at half-maximal activity (AC50) in assay [1] is 57.2 µM (active). The result in [14], in [4], in [15], in assay [8], in assay [16] and in assay [9] was inactive. Moreover, the compound was called inactive in [10], in assay [11], in assay [12] and in assay [13].

As for `C=C(C)C(=O)OCc1ccccc1`, the compound was classed as inactive in assay [1], in assay [2], in [14], in assay [17], in assay [4] and in [15]. Further, the result in [16], in [10], in [11] and in assay [12] was inactive.

Turning to `C=C(C)[C@@H]1CCC2=CC(=O)C[C@@H](C)[C@]2(C)C1`, the compound was called inactive in [1], in assay [2], in [14], in assay [4], in [15] and in assay [8]. Also, the compound was called inactive in [18], in assay [9], in [10], in assay [12] and in [13].

As for `C=CCOc1nc(OCC=C)nc(OCC=C)n1`, the compound was classed as inactive in assay [1], in [2], in [4], in [15], in [6] and in [8]. Moreover, the compound was classed as inactive in assay [18], in assay [9], in assay [10] and in [13].

As to `CCCCCCCCCOC(C)=O`, the call in assay [1], in [2], in assay [3], in [14], in assay [4] and in assay [15] was inactive. Further, the result in assay [5], in [7], in assay [10], in [11], in assay [12] and in assay [13] was inactive.
